In PubChem BioAssay AID687016 (The Scripps Research Institute Molecular Screening Center, 2013) one finds inhibition data, which are given here for 82 compounds.

“And” between values parts separate entries of the source, which are not always exact repeats. Equal entries are not always repeated. The campaign covered roughly 370,000 compounds. About 2,800 (0.76%) were called active. Rule as the data show it: active = inhibition above about 21%; inactive = the rest. Only a selection was taken, and actives are over-represented in it overall. Some compounds were tested as several samples or in several runs, with calls that do not always agree.

Sequence of E3 ubiquitin-protein ligase UHRF1 (Homo sapiens) (Q96T88 whole entry, looked up, the tested form may be a part): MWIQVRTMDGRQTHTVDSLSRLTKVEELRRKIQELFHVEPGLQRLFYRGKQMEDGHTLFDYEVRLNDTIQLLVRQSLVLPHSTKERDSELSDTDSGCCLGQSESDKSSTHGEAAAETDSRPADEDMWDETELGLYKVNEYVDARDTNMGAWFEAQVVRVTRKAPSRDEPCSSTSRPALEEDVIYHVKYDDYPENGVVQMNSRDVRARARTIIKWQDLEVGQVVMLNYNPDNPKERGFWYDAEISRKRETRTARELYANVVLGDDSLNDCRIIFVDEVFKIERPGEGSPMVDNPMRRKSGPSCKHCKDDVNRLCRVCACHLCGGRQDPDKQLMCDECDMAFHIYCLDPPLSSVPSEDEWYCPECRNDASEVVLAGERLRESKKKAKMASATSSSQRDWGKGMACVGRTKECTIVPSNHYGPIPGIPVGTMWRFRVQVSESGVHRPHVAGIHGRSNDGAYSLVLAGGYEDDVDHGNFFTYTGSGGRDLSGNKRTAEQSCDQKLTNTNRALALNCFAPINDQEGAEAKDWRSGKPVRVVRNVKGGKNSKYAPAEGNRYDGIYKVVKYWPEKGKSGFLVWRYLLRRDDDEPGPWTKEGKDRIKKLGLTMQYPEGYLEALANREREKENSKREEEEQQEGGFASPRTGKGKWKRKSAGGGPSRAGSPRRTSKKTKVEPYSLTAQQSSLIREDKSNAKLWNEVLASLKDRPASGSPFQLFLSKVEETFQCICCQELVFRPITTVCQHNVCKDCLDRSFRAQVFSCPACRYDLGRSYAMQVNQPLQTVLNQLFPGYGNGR

This test concerns the target E3 ubiquitin-protein ligase UHRF1 (Homo sapiens) (UniProt Q96T88). As to the kind of experiment: UHRF1 methylated DNA binding inhibitors, primary screen, counter-screen for MBD2 inhibitor project, biochemical, TR-FRET, human UHRF1, single concentration (AID 687016).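 Also: UHRF1 SRA domain binding a hemimethylated CpG hairpin DNA probe; 0% = median of test compound wells and 100% = reference inhibitor.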 Particulars: UHRF1 binding to methylated oligo, at 4.4 µM, stronger effect = higher value. In general terms: Counterscreens check selectivity or assay interference.
Consider `Cc1cc2c(cc1C)N(Cc1ccccc1)C1=NCCCN12`, for which the inhibition (in general, the relative decrease from the control value, in per cent) is -2.05% (inactive).
Take `COc1ccc(C#CCNCc2ccc(OC)cc2OC)cc1`: the inhibition is -1.17% (inactive).
Turning to `Cc1c(NC(=O)c2c([N+](=O)[O-])cnn2C)c(=O)n(-c2ccccc2)n1C`, the inhibition is -1.94% (inactive).
Turning to `CC(C)C(=O)Nc1cccc(NC(=O)c2ccc([N+](=O)[O-])cc2Cl)c1`, the inhibition was 23.4% (active).
The figure for `C[C@H]1Cn2cnc(C(=O)N[C@H](C)c3ccccc3)c2C(=O)N1` is 11.2% (inactive); for `C#CCN([C@H](C(=O)OC)C(C)CC)S(=O)(=O)c1ccccc1Br` (some centres not stated) it is -1.76% (inactive); for `Nc1ccc2nc3c(=O)[nH]c(=S)[nH]c3nc2c1` it is 29.6% (active).
The figure for `O=C(OCC#CCSc1nnc(-c2ccco2)o1)c1ccc(F)cc1` is -3.52% (inactive); for `COCC(=O)N1CCCC(C(=O)c2ccc(C(F)(F)F)cc2)C1` (configuration not stated) it is 2.82% (inactive).
As for `O=C1C(=O)N(Cc2ccc(-c3ccsc3)cc2)c2ccc(OC(F)(F)F)cc21`, the inhibition was 1.64% (inactive).
The figure for `O=C(O)CCCn1cc(NC(=O)COc2cccc(Cl)c2)cn1` is 5.22% (inactive); for `Cc1ccnc(-n2sc3ccccc3c2=O)n1` it is 21.5% (active); for `Cc1ccc(CN2CCCCC(NC(=O)C3CCCCC3)C2=O)cc1` (configuration not stated) it is -1.14% (inactive).
`COc1ccc(-c2nn(-c3ccccc3)cc2CN2CCCO2)c(F)c1`: the inhibition was -0.87% (inactive).
With `CC(C)(C)c1ccc(C(=O)Nc2cc(Cl)c(Br)cc2C(=O)O)cc1`, the inhibition was 3.66% (inactive).
With `C=CCc1cccc2cc(C(=O)NC3CCCC3)c(=O)oc12` the figure was 2.45% (inactive); with `Cc1ccccc1CS(=O)(=O)Cc1ccc(C(=O)Nc2ccc(Cl)cc2)o1`, 0.04% (inactive); with `CN(C)Cc1cn(-c2ccc(-c3noc4c3C(=O)N(CC(=O)N3CCOCC3)CC4)cc2)nn1`, 2.67% (inactive).
Regarding `CCCCN1C(=O)C(CC(=O)NCc2cccs2)CC(C(=O)N2CCCCCC2)=C1C` (configuration not stated), the inhibition is -0.83% (inactive).
For the compound `COc1ccc(-n2c(SCC(=O)Nc3ccccc3-c3ccccc3)nnc2-c2cccnc2)cc1`, the inhibition is 1.25% (inactive).
With `CC[C@@H](CCC(=O)N(c1ccccc1)c1ccccc1)C1CC1` the figure was 1.36% (inactive); with `Oc1ccc(N2CCN(C(=S)NCc3ccccc3)CC2)cc1`, 40.4% (active); with `C[C@H]1CN([C@@H](C)CO)S(=O)(=O)c2ccc(-c3cccc(F)c3)cc2O[C@@H]1CN(C)C`, 0.38% (inactive).
With `COc1ccc(N2C(=O)C(CC(=O)Nc3ccc(F)cc3)N(CCc3cccs3)C2=O)cc1` (configuration not stated) the figure was 1.34% (inactive); with `Cc1nc2ccc(C(=O)N3CCN(C(=O)C(C)(C)C)CC3)cc2n1C1CCCC1`, 0.45% (inactive); with `CCCCN(C)Cc1c(C)[nH]c2ccc(Cl)cc2c1=O`, 27% (active).
The figure for `O=C(NCCCc1ccccc1)[C@H](Cc1ccccc1)NC1(C(=O)NCCc2c[nH]c3ccccc23)CCC1` is 0.93% (inactive); for `O=C(CNC(=O)c1ccccc1F)OCC(=O)c1c[nH]c2ccccc12` it is -1.49% (inactive).
Regarding `COC(=O)CN1C(=O)N/C(=C/c2ccc(OC)c(C)c2OC)C1=O`, the inhibition was -4.91% (inactive).
The figure for `Cc1cc(C(F)(F)F)c(C#N)c(SCC(=O)NC2CC2)n1` is 25.8% (active); for `COc1ccc(CN2C(=O)N3Cc4cc(OC)ccc4C3CS2(=O)=O)cc1` (configuration not stated) it is -0.8% (inactive); for `COC(=O)[C@@]12CCCCC3=C1N(CCC3)C(=O)[C@H]2CC(=O)NCc1cccc2ccccc12` it is -1.21% (inactive).
With `C=CCn1c(SCC(N)=O)nnc1-c1ccccc1OC` the figure was -0.8% (inactive); with `Cc1ccc(CSc2nnc(SCC(=O)NN=Cc3cc(Br)ccc3F)s2)cc1`, -0.65% (inactive); with `C=C1c2c(Cl)ccc(O)c2C(O)=C2C(=O)[C@]3(O)C(O)=C(C(N)=O)C(=O)[C@@H](N(C)C)[C@@H]3[C@@H](O)C12` (some centres not stated), 58.9% (active).
With `CC(C)CNc1cccc2c1S(=O)(=O)N(Cc1cn(Cc3ccc(Cl)cc3)nn1)Cc1ccccc1O2` the figure was 2.31% (inactive); with `Cc1nc(CNc2ncnc3ccc(-c4ccc5c(c4)OCO5)cc23)cs1`, -2.89% (inactive); with `CC(CCN1CCC(C(O)(c2ccccc2)c2ccccc2)CC1)Oc1ccc(C(F)(F)F)cc1` (configuration not stated), 1.26% (inactive).
`Cc1c(CC(=O)N2CCN(C(=O)C3COc4ccccc4O3)CC2)c(=O)oc2c(O)c(O)ccc12` (configuration not stated): the inhibition is 28.8% (active).
In the case of `CC(C)CNC(=O)OCc1cn(Cc2ccc(F)cc2)nn1`, the inhibition was 3.53% (inactive).
`CCC(O)C1CCN(Cc2cn(-c3ccc(OC)cc3)nc2-c2cccc(F)c2)CC1` (configuration not stated): the inhibition is 0.5% (inactive).
Turning to `O=C(NCC1COc2ccccc2O1)c1ccc(NC(=O)c2cc(F)ccc2F)cc1` (configuration not stated), the inhibition was -0.34% (inactive).
With `CCOC(=O)C(=O)N(Cc1ccccc1)c1ccccc1C(=O)Nc1cc(OC)ccc1OC` the figure was 1.4% (inactive); with `CCn1c2ccccc2c2cc(NC(=O)CSc3nnc(-c4ccccc4)n3-c3ccc(C)cc3)ccc21`, -2.76% (inactive).
For `CCCCCCCCOC1OC(CO)C(O)C(O)C1NC(C)=O` (configuration not stated), the inhibition is 0.97% (inactive).
With `Cc1cc(=O)[nH]c(SCC(=O)Nc2ccc(F)cc2F)n1` the figure was -1.2% (inactive); with `CC[C@@]1(C(=O)OC)N[C@H](CN(C)C(C)=O)[C@@H]2C(=O)N(C)C(=O)[C@@H]21`, 4.65% (inactive).
Regarding `COc1ccc(S(=O)(=O)N2CCc3ccccc32)cc1C(=O)Nc1cc(S(C)(=O)=O)ccc1Cl`, the inhibition was 21.6% (active).
Take `CCOc1ccc(C(C)=O)cc1COC(=O)CN1C(=O)NC2(CCCC2)C1=O`: the inhibition was 2.29% (inactive).
With `Cc1cccc(C(=O)N2CCCC(Nc3ccc(C(C)C)cc3)C2)n1` (configuration not stated) the figure was 22.3% (active); with `Cc1cc(C(=O)Nc2ccc(C)c(S(=O)(=O)N3CCOCC3)c2)c2ccccc2n1`, 6.42% (inactive).
The figure for `C=CCc1cccc2cc(C(=O)Nc3ccc(NC(C)=O)cc3)c(=O)oc12` is 28.9% (active); for `CCCOc1ccc(Oc2c(Cl)cnn(Cc3cccc4ccccc34)c2=O)cc1` it is 2.95% (inactive).
For `O=C(CSc1nc2ccccc2s1)N=Nc1c(O)[nH]c2ccccc12`, the inhibition was -3.32% (inactive).
With `O=C(Cn1c[n+](CC(=O)c2ccc([N+](=O)[O-])cc2)cn1)c1ccc([N+](=O)[O-])cc1`, the inhibition is 50.5% (active) and -2.04% (inactive).
The figure for `CC(=O)c1cccc(-c2cnc3c(NC=O)cc(-c4ccc(N5CCN(C)CC5)cc4)cn23)c1` is -0.16% (inactive); for `Cc1ccc(C(=O)C2CCN(CC(=O)NCCC(C)C)CC2)cc1` it is 9.98% (inactive); for `CC(=O)OCCN1CCCC12CCC(c1ccccc1)CC2` (configuration not stated) it is 0.81% (inactive).
With `O=C(N/N=C/c1ccco1)c1ccc(C(=O)N/N=C/c2ccco2)o1` the figure was 38.3% (active); with `C=CCN(C)CC#Cc1ccccc1`, 1.63% (inactive).
`CC1CN(CCOc2ccccc2[N+](=O)[O-])CC(C)O1` (configuration not stated): the inhibition was 0.96% (inactive).
Regarding `O=S(=O)(c1ccccc1)N1CCC(c2nc3ccccc3o2)CC1`, the inhibition is -2.1% (inactive).
The figure for `CCOC(=O)N1CCN(Cc2nc3c(c(=O)n(C)c(=O)n3C)n2Cc2ccccc2)CC1` is 1.75% (inactive); for `Clc1ccc(-n2c(COc3ccccc3)nnc2SCc2nc3ccccc3[nH]2)cc1` it is -1.31% (inactive); for `C[C@@H]1CN([C@@H](C)CO)C(=O)c2cccc(NC(=O)Nc3cccc4ccccc34)c2O[C@H]1CN(C)S(=O)(=O)c1ccccc1F` it is -3.8% (inactive).
The figure for `COc1ccc(S(=O)(=O)n2cnc3ccccc32)c(C)c1` is 1.22% (inactive).
With `Cc1ccc(S(=O)(=O)N(CC(=O)NN=C2CCN(C)CC2)c2ccc(F)cc2)cc1` the figure was -0.56% (inactive); with `Cc1ccc(-n2c(SCC(=O)Nc3ccc(S(=O)(=O)Nc4nccs4)cc3)nnc2-c2cccnc2)cc1`, 3.04% (inactive); with `COc1nc(N(C)C)nc(N2CC(=O)N(CCNS(=O)(=O)c3ccc(C)cc3)C2=N)n1`, 22.6% (active).
As for `C=C1C(C(C)C)N(C)C2=NC(c3ccccc3)CC(=O)N12` (configuration not stated), the inhibition was -0.97% (inactive).
With `O=C(NCc1cccs1)C1CCN(S(=O)(=O)c2ccccc2[N+](=O)[O-])CC1` the figure was 4.97% (inactive).
As for `CCCCn1c(N)c(N(CC(C)C)C(=O)c2ccc(Br)o2)c(=O)[nH]c1=O`, the inhibition is 0.08% (inactive).
The figure for `CCOC(=O)C1CCN(C(=O)C(C)(C)NC(=O)Nc2ccccc2Cl)CC1` is 0.18% (inactive).
The figure for `CC(OC(=O)/C=C/c1ccccc1)C(=O)Nc1ccc(C(N)=O)cc1` (configuration not stated) is -0.02% (inactive).
The figure for `CCOc1cc(N2CCOCC2)c(OCC)cc1NC(=O)C1=NN(c2cccc(C)c2)C(=O)CC1` is 0.92% (inactive); for `C=CCn1c(=S)[nH]c2scc(-c3ccco3)c2c1=O` it is 42% (active); for `Fc1ccc2nc(COCc3nc4ccc(F)cc4[nH]3)[nH]c2c1` it is 0.71% (inactive).
Consider `C[C@@H]1ON(C)[C@H]2C[C@H]3c4[nH]c5cccc(-c6ccc7c(c6)OCO7)c5c4CCN3C[C@@H]12`, for which the inhibition is 4.06% (inactive).
`O=C1NC(=O)C(c2ccc(Cl)cc2)N1` (configuration not stated): the inhibition was 2.25% (inactive).
The figure for `O=C(Cn1cnc2c(nnn2Cc2ccc(F)cc2)c1=O)NCc1ccc2c(c1)OCO2` is 21.8% (active); for `C=CCN1C(=O)[C@@H](CC(=O)N2CCN(C(=O)c3ccco3)CC2)[C@]2(C(=O)OC)CCCCC=C12` it is 1.46% (inactive); for `O=C(Cn1cnc2ccccc21)N/N=C/c1ccco1` it is -2.46% (inactive).
